Source: PubChem (National Center for Advancing Translational Sciences (NCATS))
rTrxR1 inhibitor: blocks rat thioredoxin reductase 1 | AID 588453 | recombinant rTrxR1, NADPH fluorescence consumption, selenite substrate | O89049 | 1% of 390,000 active | Potency, µM (highest dose often 114 µM), usual class: inhibitors; also: nearly all actives have a fitted effect of over 65% in size
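Rat TrxR1 (90 nM in the dispensed reagent) was pre-reduced with 400 uM NADPH for 5 min at room temperature, then incubated with compound for 15 min. After 400 uM selenite was added, NADPH fluorescence (Ex 340/Em 450 nm) was followed for 8 min.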
Sfp PPTase inh: Sfp phosphopantetheinyl transferase inhibition. Q9F4F7. Biochemical Sfp PPTase activity, qHTS. Potency, µM, hits mostly inhibitors. 3.5% of 310,000 active. AID 1490;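 also: the enzyme is Sfp with the accession as filed and its product quenches rhodamine fluorescence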
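With Hepes-Na pH 7.6 buffer containing 10 mM MgCl2, Sfp (15 nM) modified BHQ-2-YbbR (12.5 uM) using rhodamine-CoA (5 uM). Two reads 30 minutes apart at 525/598 nm yielded each well's rate.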
PLK1 PBD block: PLK1 (human) polo-box domain binding inhibition; Plk1 PBD binding of FITC phosphopeptide, fluorescence polarization; 2.8% of 360,000 active; Potency, µM, most hits filed as inhibitors; P53350; also: series mostly up to about 57 µM; nearly all actives have a fitted effect of over 65% in size
Target sequence (P53350 whole entry, looked up, the tested form may be a part): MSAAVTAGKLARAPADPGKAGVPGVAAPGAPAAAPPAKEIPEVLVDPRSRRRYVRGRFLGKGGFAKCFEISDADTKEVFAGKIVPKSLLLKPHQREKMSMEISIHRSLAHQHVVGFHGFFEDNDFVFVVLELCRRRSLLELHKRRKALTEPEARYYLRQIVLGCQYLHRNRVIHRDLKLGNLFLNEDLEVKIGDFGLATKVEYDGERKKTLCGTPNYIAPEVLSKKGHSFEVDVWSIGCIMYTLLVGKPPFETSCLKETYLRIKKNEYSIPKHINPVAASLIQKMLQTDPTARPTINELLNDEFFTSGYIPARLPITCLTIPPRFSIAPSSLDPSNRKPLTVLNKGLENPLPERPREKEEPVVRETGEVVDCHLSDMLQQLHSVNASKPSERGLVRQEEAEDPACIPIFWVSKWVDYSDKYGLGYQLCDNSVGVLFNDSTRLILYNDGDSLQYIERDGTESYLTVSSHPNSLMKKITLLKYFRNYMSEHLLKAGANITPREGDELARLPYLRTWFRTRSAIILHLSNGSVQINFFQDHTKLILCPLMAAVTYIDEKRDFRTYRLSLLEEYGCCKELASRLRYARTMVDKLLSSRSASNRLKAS
mIDH1 inhibitor: human IDH1 R132H inhibition; IDH1-R132H enzyme, NADPH consumption, diaphorase/resazurin fluorescence; 0.093% of 390,000 active; Potency, µM (top dose mostly 76.6 µM), most hits filed as inhibitors; also: nearly all actives have a fitted effect of over 65% in size
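IDH1-R132H (0.5 ug/mL) preincubated 30 min with compound, then NADPH (0.016 mM) and alpha-KG (2 mM) added; 80 min at RT, pH 7.5. Remaining NADPH coupled via diaphorase/resazurin to fluorescence (540/590 nm); concentration-response curves normalized to no-enzyme control.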
TrxR1 substrate: substrates of rat thioredoxin reductase 1 | Potency, µM (titrated, usually from 114 µM) | 0.01% of 390,000 active | purified TrxR1 substrate turnover, NADPH consumption readout; also: nearly all actives have a fitted effect of over 50% in size
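Rat TrxR1, dispensed at 90 nM, was prereduced with 400 uM NADPH (final) for 5 min at ~22 deg C, then incubated with compound 15 min before 400 uM selenite. A first-read NADPH fluorescence drop versus no-compound background flagged substrates.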
VDR inhibitor: blocks the human vitamin D receptor. P11473. VDR-SRC2-3 peptide fluorescence polarization, 2 h. Potency, µM, usual class: inhibitors. 0.93% of 400,000 active. AID 504847
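Two reagent solutions held at 4 deg C in the dark were dispensed, compounds pinned at 23 nl, and the mixture incubated 2 h at room temperature. Read-out: fluorescence polarization of VDR–SRC2-3 peptide binding.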
A number is an active result; . = inactive; ? = inconclusive; / = no result given; [ ] = another dose, or the depositor's remark. Hits are enriched below; roughly 5.2% of the tested compounds scored in any of these assays. Calls follow the shape of the dose curve; as a rule, active = well fitted curve in the direction sought with a large enough effect; inconclusive = small, poorly fitted or top-dose-only effect, or another doubt; inactive = no such curve, though single readings can be large; an effect the other way counts as inactive or inconclusive.

SMILES	rTrxR1 inhibitor	Sfp PPTase inh	PLK1 PBD block	mIDH1 inhibitor	TrxR1 substrate	VDR inhibitor
Cc1cc(C(=O)N2CCCC(N3CCN(c4ccc(F)cc4)CC3)C2)c(C)o1 (stereo not drawn)	.	.	27µM	.	.	?
Cc1ccnc(NC(c2ccccn2)c2c(C)[nH]c3ccccc23)c1 (stereo not drawn)	?	?	11.9µM	.	.[11.4 µM]	?
COc1ccc(C2c3c(-c4ccc(F)cc4)n[nH]c3C(=O)N2c2ccccc2)cc1OC (stereo not drawn)	.	/	/	.	.	.
COc1ccc(C2Nc3ccccc3C(=O)N2Cc2ccccc2)cc1COc1ccc([N+](=O)[O-])cc1 (stereo not drawn)	.	/	/	/	.[0.0914 µM]	.
O=C(Nc1ncccc1O)c1ccc(Oc2ccccc2)cc1	.	.	29.9µM	.	.	?
COc1ccc(N2CC(C(=O)Nc3nnc(SCC(=O)N4CCOCC4)s3)CC2=O)cc1 (stereo not drawn)	.	50µM	.	.	.	.
S=c1nc(-c2csc3c2CCCC3)[nH][nH]1	.	35µM	27µM	.	.	?
Cc1cc(C)c(NC(=O)CSc2ccc(-c3cccnc3)nn2)c(C)c1	.	56.2µM	.	.	.	.
O=C(O)C1CSC(c2coc3ccccc3c2=O)N1 (stereo not drawn)	.	45µM	.	.	.	?
S=c1[nH]ncn1-c1ccccn1	.	22µM	.	.	.	.
Cc1nc(C(N)=O)c(N)n1CCc1ccccc1	.	.	.	.	.	45µM
COc1cc(OC)c2cc[nH]c2c1	.	.	.	.	.	.
CC1CC(C)(C)NC(=S)S1 (stereo not drawn)	.	50µM	24µM	.	.	.
Cc1c(C(=O)Nc2cccc(Cl)c2)oc2ccc(S(=O)(=O)N(C)C3CCCCC3)cc12	.	/	/	.	.	.
O=C(COC(=O)c1ccccc1)NCC1CCCO1 (stereo not drawn)	.	.	.	.	.	.
CCOC(=O)c1c(NC(C)=O)sc2c(OCCN(CC)CC)c(Br)ccc12	.	.	.	.	.	.
CCCCOc1ccc(C2=CSC3=NCCN23)cc1[N+](=O)[O-]	.	.	.	.	.	?
Cc1ccc(CNC(=O)C2CCCN(C(=O)Nc3ccc(F)cc3)C2)cc1 (stereo not drawn)	.	.	.	.	.	.
NNc1ccc2c(C(F)(F)F)cc(C(F)(F)F)nc2n1	.	56µM	.	.	.	.
Cc1cccc(C)c1NC(=O)Cn1nnc(C(=O)NCc2ccc(F)cc2)c1N	.	/	/	.	.	.
FC(F)(F)c1cc(NC(=S)NC23CC4CC(CC(C4)C2)C3)cc(C(F)(F)F)c1	/	.	/	/	/	.
CSc1nnc(-c2cc(-c3ccc(C)cc3)nc3ccccc23)o1	.	.	.	.	.	.
CC(=O)Nc1cc(-c2ccc(S(C)(=O)=O)cc2)cn2c(-c3ccc(F)c(Cl)c3)cnc12	/	/	.	/	/	/
Cc1cnc(C(=O)Nc2nnc(C)s2)cn1	.	79µM	.	.	.	.
COc1cccc(CNC(=O)c2ccc3c(c2)nc2n3CCOC2)c1OC	.	/	/	.	.	.
SMILES	rTrxR1 inhibitor	Sfp PPTase inh	PLK1 PBD block	mIDH1 inhibitor	TrxR1 substrate	VDR inhibitor
O=C(O)CSc1nnc(-c2cccs2)n1-c1ccc(Cl)cc1	.	.	27µM	.	.	?
Cc1cc(NC(=O)CCCS(=O)(=O)c2nc(-c3cccs3)cc(C(F)(F)F)n2)no1	?	.	?	.	.	18µM
O=C(CCNc1ccc(F)cc1)c1ccco1	11µM	.	.	.	.	.
COCCNC(=S)NNc1cccc(C(=O)O)c1	.	7.1µM	21µM	.	.	?
COc1cc(Cl)c(C)cc1NC(=O)COC(=O)C1=COCCO1	.	/	.	.	.	.
NC(=O)c1ccccc1NC(=S)NC(=O)CCc1ccccc1	.	28.2µM	15µM	.	.	?
CSc1ccc(CN2CCC2(C)C(=O)Nc2cnc3ccccc3c2)cc1 (stereo not drawn)	/	/	.	/	/	/
CC(=O)Nc1cc(-c2ccoc2)cn2c(-c3ccccc3)cnc12	/	/	.	/	/	/
CN1/C(=C\C(=O)COC(=O)CNC(=O)c2ccccc2F)C(C)(C)c2ccccc21	.	.	.	.	.	.
